# Laboratory results from publication PMC7862700, “An all-to-all approach to the identification of sequence-specific readers for epigenetic DNA modifications on cytosine”.
# Experiments:
# Experiment in all cases: DAPPL (digital affinity profiling via proximity ligation, sequencing); 10 mM Tris-HCl pH 7.5, 50 mM NaCl, 1 mM DTT, 4% glycerol, room temperature, 30 min; GST-TFs on glutathione beads, 16-mer random dsDNA library, 0.1% formaldehyde crosslink after washing; high values mean tight binding
# FLI1 = biological target: T1, FLI1 (Homo sapiens, UniProt Q01543 1-452); details: protein: recombinant; tags: N-terminal GST; dsDNA, one strand shown
# T1 sequence: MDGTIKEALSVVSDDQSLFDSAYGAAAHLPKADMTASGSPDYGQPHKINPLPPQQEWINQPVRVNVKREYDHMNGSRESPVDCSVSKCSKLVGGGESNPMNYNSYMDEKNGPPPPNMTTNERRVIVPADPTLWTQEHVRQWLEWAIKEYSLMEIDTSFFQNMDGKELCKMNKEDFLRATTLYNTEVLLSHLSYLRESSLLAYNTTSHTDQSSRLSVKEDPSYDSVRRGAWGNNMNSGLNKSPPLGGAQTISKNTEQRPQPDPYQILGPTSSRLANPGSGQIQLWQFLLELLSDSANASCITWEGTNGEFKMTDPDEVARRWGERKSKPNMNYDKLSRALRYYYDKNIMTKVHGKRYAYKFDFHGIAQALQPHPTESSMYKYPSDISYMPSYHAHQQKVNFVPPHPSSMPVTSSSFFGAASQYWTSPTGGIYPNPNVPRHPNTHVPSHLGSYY
# Outline: (§1)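 Human transcription factors fused to GST were expressed in yeast, captured on glutathione beads, given DNA barcodes and pooled with a GST-only negative control. Pools were incubated with 200 nmole of a 16-mer random double-stranded DNA library in Tris/NaCl/DTT/glycerol buffer at room temperature for 30 min. They were then washed, crosslinked with 0.1% formaldehyde, proximity-ligated (BsaI/T4 ligase, 1 h, 37 °C), PCR-amplified and sequenced on an Illumina NextSeq500. Binding signal is each 6-mer's read frequency for a factor divided by its frequency for the GST control.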
# ELK1 = biological target: T2, ELK1 (Homo sapiens, UniProt P19419 1-428); details: protein: recombinant; tags: N-terminal GST; dsDNA, one strand shown
# T2 sequence: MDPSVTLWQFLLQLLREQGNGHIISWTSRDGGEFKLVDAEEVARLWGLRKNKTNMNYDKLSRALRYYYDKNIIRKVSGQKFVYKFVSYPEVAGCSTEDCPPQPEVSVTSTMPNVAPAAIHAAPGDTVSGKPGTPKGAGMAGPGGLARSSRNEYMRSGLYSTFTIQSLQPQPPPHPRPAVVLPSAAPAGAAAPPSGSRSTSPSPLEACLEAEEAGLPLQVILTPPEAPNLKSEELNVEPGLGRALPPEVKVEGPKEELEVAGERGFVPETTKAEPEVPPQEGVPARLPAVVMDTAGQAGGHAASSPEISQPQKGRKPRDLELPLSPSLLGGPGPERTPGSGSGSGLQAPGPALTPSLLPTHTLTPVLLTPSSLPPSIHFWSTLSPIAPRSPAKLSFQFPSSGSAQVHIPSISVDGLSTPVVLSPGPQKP
# Outline: as §1
# GABPA = biological target: T3, GABPA (Homo sapiens, UniProt Q06546 1-454); details: protein: recombinant; tags: N-terminal GST; dsDNA, one strand shown
# T3 sequence: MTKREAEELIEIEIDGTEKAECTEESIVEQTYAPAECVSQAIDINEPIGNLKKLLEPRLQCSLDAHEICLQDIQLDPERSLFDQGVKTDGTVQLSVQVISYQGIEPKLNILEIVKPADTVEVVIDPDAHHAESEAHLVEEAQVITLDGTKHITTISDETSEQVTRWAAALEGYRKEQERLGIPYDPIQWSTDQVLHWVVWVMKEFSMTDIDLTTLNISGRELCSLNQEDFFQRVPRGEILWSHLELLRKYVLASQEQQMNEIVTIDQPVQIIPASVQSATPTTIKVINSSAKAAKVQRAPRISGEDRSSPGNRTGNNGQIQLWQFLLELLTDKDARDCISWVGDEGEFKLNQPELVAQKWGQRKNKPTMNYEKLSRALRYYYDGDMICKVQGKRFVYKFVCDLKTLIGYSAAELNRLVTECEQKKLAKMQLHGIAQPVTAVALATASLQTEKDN
# Outline: as §1
# ERG = biological target: T4, ERG (Homo sapiens, UniProt P11308 1-479); details: protein: recombinant; tags: N-terminal GST; dsDNA, one strand shown
# T4 sequence: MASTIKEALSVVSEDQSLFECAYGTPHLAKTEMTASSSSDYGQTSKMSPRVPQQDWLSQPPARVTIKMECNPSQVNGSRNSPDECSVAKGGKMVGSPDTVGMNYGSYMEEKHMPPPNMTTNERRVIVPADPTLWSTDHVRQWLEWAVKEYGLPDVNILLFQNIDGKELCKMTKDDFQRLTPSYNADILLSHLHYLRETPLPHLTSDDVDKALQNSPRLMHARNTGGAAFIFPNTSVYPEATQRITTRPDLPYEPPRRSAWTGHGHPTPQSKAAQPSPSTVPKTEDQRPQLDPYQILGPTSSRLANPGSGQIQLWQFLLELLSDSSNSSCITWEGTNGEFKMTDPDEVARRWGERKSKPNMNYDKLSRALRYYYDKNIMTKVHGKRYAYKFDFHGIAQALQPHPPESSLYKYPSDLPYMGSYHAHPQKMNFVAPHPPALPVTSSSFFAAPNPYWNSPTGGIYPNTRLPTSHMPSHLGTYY
# Outline: as §1
# ELF1 = ELF1 (Homo sapiens, UniProt P32519 1-619); details: protein: recombinant; tags: N-terminal GST; dsDNA, one strand shown
# Outline: as §1
# EHF = biological target: T5, EHF (Homo sapiens, UniProt Q9NZC4 1-300); details: protein: recombinant; tags: N-terminal GST; dsDNA, one strand shown
# T5 sequence: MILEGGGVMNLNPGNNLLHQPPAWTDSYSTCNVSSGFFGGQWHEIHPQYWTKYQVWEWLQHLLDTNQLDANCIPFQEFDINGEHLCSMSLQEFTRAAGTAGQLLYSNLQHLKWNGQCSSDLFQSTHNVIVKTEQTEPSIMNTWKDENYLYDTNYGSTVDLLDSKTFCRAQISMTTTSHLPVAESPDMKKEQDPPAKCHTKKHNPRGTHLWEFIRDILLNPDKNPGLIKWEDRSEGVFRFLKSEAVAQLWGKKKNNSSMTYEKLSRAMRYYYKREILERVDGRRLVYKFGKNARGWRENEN
# Outline: as §1
# SPI1 = SPI1 (Homo sapiens, UniProt P17947 1-270); details: protein: recombinant; tags: N-terminal GST; dsDNA, one strand shown
# Outline: as §1
# SPIB = SPIB (Homo sapiens, UniProt Q01892 1-262); details: protein: recombinant; tags: N-terminal GST; dsDNA, one strand shown
# Outline: as §1
# ELK3 = biological target: T6, ELK3 (Homo sapiens, UniProt P41970 1-407); details: protein: recombinant; tags: N-terminal GST; dsDNA, one strand shown
# T6 sequence: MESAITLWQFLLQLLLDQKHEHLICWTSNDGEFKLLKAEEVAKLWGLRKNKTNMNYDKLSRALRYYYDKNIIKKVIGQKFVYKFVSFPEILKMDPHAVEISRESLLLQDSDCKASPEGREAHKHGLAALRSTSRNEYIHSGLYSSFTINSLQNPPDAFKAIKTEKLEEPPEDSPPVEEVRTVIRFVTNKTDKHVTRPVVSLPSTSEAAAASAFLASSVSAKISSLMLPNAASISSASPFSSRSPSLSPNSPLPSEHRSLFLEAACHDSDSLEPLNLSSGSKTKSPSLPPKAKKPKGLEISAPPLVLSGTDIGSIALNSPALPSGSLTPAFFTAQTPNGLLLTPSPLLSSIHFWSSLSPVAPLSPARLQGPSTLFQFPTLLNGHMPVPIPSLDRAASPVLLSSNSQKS
# Outline: as §1
# FEV = biological target: T7, FEV (Homo sapiens, UniProt Q99581 1-238); details: protein: recombinant; tags: N-terminal GST; dsDNA, one strand shown
# T7 sequence: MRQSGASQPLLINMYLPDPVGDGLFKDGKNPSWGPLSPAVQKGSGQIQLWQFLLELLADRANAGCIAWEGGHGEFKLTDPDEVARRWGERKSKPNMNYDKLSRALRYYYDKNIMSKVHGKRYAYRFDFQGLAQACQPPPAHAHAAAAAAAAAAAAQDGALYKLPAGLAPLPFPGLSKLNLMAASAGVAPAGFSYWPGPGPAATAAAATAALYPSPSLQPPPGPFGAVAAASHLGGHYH
# Outline: as §1
# ETV5 = ETV5 (Homo sapiens, UniProt P41161 1-510); details: protein: recombinant; tags: N-terminal GST; dsDNA, one strand shown
# Outline: as §1
# HSF1 = HSF1 (Homo sapiens, UniProt Q00613 1-529); details: protein: recombinant; tags: N-terminal GST; chain copies: 3; dsDNA, one strand shown
# Outline: as §1
# SPIC = biological target: T8, SPIC (Homo sapiens, UniProt Q8N5J4 1-248); details: protein: recombinant; tags: N-terminal GST; dsDNA, one strand shown
# T8 sequence: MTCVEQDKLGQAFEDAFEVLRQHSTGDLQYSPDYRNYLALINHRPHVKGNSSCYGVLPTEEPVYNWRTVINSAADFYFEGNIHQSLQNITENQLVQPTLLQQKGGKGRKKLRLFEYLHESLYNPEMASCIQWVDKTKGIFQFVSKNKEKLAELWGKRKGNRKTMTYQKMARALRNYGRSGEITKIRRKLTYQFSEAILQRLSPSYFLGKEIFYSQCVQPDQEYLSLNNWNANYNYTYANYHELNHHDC
# Outline: as §1
# ELF4 = ELF4 (Homo sapiens, UniProt Q99607 1-663); details: protein: recombinant; tags: N-terminal GST; dsDNA, one strand shown
# Outline: as §1
# ELK4 = biological target: T9, ELK4 (Homo sapiens, UniProt P28324-2 1-405); details: protein: recombinant; tags: N-terminal GST; dsDNA, one strand shown
# T9 sequence: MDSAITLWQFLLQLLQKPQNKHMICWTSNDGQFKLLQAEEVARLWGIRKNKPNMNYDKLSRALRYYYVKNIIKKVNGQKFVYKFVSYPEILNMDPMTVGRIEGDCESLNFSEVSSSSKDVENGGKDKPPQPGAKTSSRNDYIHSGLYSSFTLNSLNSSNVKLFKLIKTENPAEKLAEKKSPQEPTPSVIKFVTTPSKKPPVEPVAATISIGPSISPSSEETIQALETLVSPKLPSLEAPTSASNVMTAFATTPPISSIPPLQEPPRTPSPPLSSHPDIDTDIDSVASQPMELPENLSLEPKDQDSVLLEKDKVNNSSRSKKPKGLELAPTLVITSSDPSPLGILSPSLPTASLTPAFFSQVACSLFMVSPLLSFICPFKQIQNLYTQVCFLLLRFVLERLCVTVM
# Outline: as §1
# ETV2 = biological target: T10, ETV2 (Homo sapiens, UniProt O00321 1-342); details: protein: recombinant; tags: N-terminal GST; dsDNA, one strand shown
# T10 sequence: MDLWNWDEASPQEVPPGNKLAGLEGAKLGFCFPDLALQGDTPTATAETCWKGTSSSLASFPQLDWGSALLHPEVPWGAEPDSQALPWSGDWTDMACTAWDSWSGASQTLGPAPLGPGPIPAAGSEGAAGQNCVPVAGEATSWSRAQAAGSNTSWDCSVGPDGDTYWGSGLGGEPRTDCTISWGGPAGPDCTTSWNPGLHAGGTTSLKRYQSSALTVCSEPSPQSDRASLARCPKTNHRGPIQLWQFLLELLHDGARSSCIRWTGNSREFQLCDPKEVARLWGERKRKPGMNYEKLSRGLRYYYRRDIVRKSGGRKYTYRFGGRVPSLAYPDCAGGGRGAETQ
# Outline: as §1
# ELF3 = biological target: T11, ELF3 (Homo sapiens, UniProt P78545 1-371); details: protein: recombinant; tags: N-terminal GST; dsDNA, one strand shown
# T11 sequence: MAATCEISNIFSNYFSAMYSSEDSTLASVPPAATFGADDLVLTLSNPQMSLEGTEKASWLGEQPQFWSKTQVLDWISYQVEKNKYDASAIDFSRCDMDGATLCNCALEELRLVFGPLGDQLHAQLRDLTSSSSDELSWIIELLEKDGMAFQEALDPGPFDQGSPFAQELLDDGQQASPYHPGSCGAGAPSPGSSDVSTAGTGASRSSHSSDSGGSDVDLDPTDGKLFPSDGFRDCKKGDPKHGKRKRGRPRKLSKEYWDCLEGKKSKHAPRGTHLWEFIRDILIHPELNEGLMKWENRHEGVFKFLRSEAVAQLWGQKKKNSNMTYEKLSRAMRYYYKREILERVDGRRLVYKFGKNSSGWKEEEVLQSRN
# Outline: as §1
# CRX = CRX (Homo sapiens, UniProt O43186 1-299); details: protein: recombinant; tags: N-terminal GST; dsDNA, one strand shown
# Outline: as §1
# ETV1 = ETV1 (Homo sapiens, UniProt P50549 1-477); details: protein: recombinant; tags: N-terminal GST; dsDNA, one strand shown
# Outline: as §1
# CRX, sequence (O43186 whole entry): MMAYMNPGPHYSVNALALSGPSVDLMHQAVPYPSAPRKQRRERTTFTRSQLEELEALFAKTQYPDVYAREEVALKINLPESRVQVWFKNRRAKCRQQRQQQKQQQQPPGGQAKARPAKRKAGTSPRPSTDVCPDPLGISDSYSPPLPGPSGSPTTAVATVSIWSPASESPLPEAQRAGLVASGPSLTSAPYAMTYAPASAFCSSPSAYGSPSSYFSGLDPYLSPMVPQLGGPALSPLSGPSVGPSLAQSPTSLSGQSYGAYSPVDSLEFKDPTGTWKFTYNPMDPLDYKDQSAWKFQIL
# HSF1, sequence (Q00613 whole entry): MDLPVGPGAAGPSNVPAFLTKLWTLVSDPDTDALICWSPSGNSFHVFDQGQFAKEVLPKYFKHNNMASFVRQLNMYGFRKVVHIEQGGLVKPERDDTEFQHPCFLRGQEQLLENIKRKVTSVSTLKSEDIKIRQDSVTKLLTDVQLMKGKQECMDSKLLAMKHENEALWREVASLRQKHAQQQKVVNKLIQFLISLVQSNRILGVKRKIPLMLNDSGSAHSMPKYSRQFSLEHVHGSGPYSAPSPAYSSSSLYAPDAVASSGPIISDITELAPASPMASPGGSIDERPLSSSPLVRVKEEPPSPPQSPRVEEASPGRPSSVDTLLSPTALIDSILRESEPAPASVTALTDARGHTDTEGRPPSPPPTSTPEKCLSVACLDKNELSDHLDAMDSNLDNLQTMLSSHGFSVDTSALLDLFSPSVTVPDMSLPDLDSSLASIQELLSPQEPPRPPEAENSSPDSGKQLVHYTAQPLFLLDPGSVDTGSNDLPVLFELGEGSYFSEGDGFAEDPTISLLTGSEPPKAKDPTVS
# ETV1, sequence (P50549 whole entry): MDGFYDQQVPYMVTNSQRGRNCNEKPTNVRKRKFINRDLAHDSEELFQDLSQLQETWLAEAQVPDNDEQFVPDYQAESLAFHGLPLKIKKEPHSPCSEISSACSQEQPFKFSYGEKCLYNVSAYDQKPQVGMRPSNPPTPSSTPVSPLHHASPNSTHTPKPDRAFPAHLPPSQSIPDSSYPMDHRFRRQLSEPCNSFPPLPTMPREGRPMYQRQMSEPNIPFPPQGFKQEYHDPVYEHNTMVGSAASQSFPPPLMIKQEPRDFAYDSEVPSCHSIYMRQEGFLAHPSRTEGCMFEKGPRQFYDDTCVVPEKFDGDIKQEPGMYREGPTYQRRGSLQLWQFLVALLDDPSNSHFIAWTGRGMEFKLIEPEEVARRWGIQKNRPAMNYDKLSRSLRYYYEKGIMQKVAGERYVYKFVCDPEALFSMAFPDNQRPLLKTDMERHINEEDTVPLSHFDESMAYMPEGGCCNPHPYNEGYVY
# ELF1, sequence (P32519 whole entry): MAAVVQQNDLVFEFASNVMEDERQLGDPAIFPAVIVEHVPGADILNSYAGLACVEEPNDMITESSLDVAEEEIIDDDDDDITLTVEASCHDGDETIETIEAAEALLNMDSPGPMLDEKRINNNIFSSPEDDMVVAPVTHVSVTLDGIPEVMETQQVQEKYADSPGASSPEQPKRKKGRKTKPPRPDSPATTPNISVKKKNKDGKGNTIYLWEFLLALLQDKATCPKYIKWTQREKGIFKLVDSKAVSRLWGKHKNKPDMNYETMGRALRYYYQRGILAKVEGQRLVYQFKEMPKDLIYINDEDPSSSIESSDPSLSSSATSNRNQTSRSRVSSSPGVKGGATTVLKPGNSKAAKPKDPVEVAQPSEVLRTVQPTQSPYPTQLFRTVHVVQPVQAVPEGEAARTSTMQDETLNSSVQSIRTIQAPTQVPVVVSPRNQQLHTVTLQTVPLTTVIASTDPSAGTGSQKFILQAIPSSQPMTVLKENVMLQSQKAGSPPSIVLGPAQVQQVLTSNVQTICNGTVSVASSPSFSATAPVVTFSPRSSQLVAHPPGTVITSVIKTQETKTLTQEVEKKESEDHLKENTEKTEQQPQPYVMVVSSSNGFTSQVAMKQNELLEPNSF
# ELF4, sequence (Q99607 whole entry): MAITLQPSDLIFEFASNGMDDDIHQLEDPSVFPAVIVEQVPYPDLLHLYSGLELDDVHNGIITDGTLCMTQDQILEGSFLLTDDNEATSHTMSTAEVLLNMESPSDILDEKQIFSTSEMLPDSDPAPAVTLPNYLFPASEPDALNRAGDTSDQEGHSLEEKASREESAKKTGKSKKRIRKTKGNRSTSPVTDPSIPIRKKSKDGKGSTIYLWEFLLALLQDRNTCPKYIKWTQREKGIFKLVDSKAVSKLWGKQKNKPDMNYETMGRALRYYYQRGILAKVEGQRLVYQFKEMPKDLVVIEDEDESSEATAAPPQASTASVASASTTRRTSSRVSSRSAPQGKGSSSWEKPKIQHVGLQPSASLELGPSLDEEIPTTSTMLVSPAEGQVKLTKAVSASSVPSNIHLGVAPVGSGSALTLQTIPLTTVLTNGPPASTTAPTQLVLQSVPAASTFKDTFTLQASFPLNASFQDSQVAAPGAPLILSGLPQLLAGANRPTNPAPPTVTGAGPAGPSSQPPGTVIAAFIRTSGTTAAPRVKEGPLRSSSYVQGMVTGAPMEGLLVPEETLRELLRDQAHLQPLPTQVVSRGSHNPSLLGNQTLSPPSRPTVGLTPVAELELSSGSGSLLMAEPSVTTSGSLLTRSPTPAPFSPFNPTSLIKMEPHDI
# SPIB, sequence (Q01892 whole entry): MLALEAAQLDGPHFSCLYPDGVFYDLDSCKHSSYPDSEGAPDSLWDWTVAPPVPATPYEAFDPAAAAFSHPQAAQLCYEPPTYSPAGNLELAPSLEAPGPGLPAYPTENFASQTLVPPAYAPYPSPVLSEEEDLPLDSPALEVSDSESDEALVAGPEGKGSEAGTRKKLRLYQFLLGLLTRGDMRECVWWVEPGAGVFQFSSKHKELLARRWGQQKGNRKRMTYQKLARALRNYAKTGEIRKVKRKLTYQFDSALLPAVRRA
# ETV5, sequence (P41161 whole entry): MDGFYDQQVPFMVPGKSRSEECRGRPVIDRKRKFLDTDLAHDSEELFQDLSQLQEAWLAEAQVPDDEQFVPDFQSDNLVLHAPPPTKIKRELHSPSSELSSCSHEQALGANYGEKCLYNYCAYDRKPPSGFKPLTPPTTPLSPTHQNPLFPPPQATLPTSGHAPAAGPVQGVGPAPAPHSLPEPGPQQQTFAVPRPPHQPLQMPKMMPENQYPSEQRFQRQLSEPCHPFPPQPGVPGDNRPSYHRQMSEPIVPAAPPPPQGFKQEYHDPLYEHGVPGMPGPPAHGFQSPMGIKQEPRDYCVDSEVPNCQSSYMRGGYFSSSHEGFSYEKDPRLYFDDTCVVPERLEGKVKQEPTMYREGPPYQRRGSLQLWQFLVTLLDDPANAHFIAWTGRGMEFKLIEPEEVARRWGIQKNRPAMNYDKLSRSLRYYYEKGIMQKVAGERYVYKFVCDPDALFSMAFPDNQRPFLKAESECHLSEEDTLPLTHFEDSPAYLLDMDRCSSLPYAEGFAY
sequence,measurement,setting,value
AAAGCA,binding signal,FLI1,"1.01 fold enrichment (6-mer frequency, TF over GST control)"
same,binding signal,ELK1,"1.04 fold enrichment (6-mer frequency, TF over GST control)"
same,binding signal,GABPA,"1.15 fold enrichment (6-mer frequency, TF over GST control)"
same,binding signal,ERG,"1.09 fold enrichment (6-mer frequency, TF over GST control)"
same,binding signal,ELF1,"1.04 fold enrichment (6-mer frequency, TF over GST control)"
same,binding signal,EHF,"1.02 fold enrichment (6-mer frequency, TF over GST control)"
same,binding signal,SPI1,"1.1 fold enrichment (6-mer frequency, TF over GST control)"
same,binding signal,SPIB,"1.08 fold enrichment (6-mer frequency, TF over GST control)"
same,binding signal,ELK3,"1.05 fold enrichment (6-mer frequency, TF over GST control)"
same,binding signal,FEV,"1.07 fold enrichment (6-mer frequency, TF over GST control)"
same,binding signal,ETV5,"1.06 fold enrichment (6-mer frequency, TF over GST control)"
same,binding signal,HSF1,"1.04 fold enrichment (6-mer frequency, TF over GST control)"
same,binding signal,SPIC,"1.01 fold enrichment (6-mer frequency, TF over GST control)"
same,binding signal,ELF4,"1.09 fold enrichment (6-mer frequency, TF over GST control)"
same,binding signal,ELK4,"1.14 fold enrichment (6-mer frequency, TF over GST control)"
same,binding signal,ETV2,"1.11 fold enrichment (6-mer frequency, TF over GST control)"
same,binding signal,ELF3,"1.02 fold enrichment (6-mer frequency, TF over GST control)"
same,binding signal,CRX,"1.06 fold enrichment (6-mer frequency, TF over GST control)"
same,binding signal,ETV1,"1.06 fold enrichment (6-mer frequency, TF over GST control)"
